Measurements taken from PubChem BioAssay AID1345085 (National Center for Advancing Translational Sciences (NCATS), 2018).
Records with an inconclusive call do not appear. Calls of active or inactive are those of the source. The call rests on the fitted dose curve; in most records, active means well fitted cell-killing curve with a large enough effect; inconclusive means small, poorly fitted or top-dose-only effect, or effect the other way; inactive means no such curve, though single readings can be large or run the other way. *1 amine or outer side, *2 acyl side, *3 side chain or, on linkers, in order; H or OH if unused. Where a SMILES comes first, the peptide text is derived from it. Bridges are numbered along the chain shown (N, C = ends). Roman numbers before positions name the chains, in order. [ ]: non-standard residue; d: D form. Actinocin(9to1) = Cc1c2oc3c(C)ccc(C(=O)[*:1])c3nc-2c(C(=O)[*:2])c(N)c1=O; NMeV = CN[C@H](C(=O)O)C(C)C; Sar = CNCC(=O)O

The molecules below were run on Jar (assay: Confirmatory qHTS for gynecologic anti-cancer compounds from libraries of approved drugs and bioactive compounds). Conditions: gynecologic cancer cell panel viability, ATPlite luminescence, 48 h; series mostly up to 57.6 µM.
How it was run: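 Cells (1,000/well) plated 16 h, then exposed 48 h at 37 °C to 11 concentrations (1:3) from 57.5 uM to 0.977 nM. Viability by ATPlite luminescence after 15 min; IC50 derived, with HEK 293T used for selectivity index.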
Further: nearly all actives have a fitted effect of over 55% in size.
On the % scale 0 is the no-effect control and ±100 the full control effect; potency means the concentration at half of the fitted maximal effect.

Row | SMILES | Potency | activity change, negative = viability loss
1 | COc1cc2nccc(Oc3ccc(NC(=O)C4(C(=O)Nc5ccc(F)cc5)CC4)cc3)c2cc1OC | 27.3 µM (active) | 
2 | COc1cc(Nc2c(C#N)cnc3cc(OCCCN4CCN(C)CC4)c(OC)cc23)c(Cl)cc1Cl | 24.3 µM (active) | 
3 | Cc1c2oc3c(C)ccc(C(=O)N[C@@H]4C(=O)N[C@H](C(C)C)C(=O)N5CCC[C@H]5C(=O)N(C)CC(=O)N(C)[C@@H](C(C)C)C(=O)O[C@@H]4C)c3nc-2c(C(=O)N[C@@H]2C(=O)N[C@H](C(C)C)C(=O)N3CCC[C@H]3C(=O)N(C)CC(=O)N(C)[C@@H](C(C)C)C(=O)O[C@@H]2C)c(N)c1=O (I: T[dV]P[Sar][NMeV] / II: T[dV]P[Sar][NMeV]; ester I:1-I:C, II:1-II:C; linker I:N-II:N via Actinocin(9to1)) | 1.72 µM (active) | 
4 | Cc1ccc(C(=O)N(CCCN)C(c2oc3cc(Cl)ccc3c(=O)c2Cc2ccccc2)C(C)C)cc1 (stereo not drawn) | 0.0137 µM (active) | 
5 | CCC1C(=O)N(C)c2cnc(Nc3ccc(C(=O)NC4CCN(C)CC4)cc3OC)nc2N1C1CCCC1 (stereo not drawn) | 0.0217 µM (active) | 
6 | CCC1C(=O)N(C)c2cnc(Nc3ccc(C(=O)NC4CCC(N5CCN(CC6CC6)CC5)CC4)cc3OC)nc2N1C(C)C (stereo not drawn) | 0.0611 µM (active) | 
7 | Cc1ccc(C(=O)N(CCCN)C(c2nc3cc(Cl)ccc3c(=O)n2Cc2ccccc2)C(C)C)cc1 (stereo not drawn) | 0.0153 µM (active) | 
8 | C[C@@]1(C(=O)Nc2ccc(F)nc2)CCCN1c1nc(Nc2cc(C3CC3)[nH]n2)c2cccn2n1 | 8.63 µM (active) | 
9 | CCN1CCN(Cc2ccc(-c3cc4c(NC(C)c5ccccc5)ncnc4[nH]3)cc2)CC1 (stereo not drawn) | 21.7 µM (active) | 
10 | COc1cccc2c1C(=O)c1c(O)c3c(c(O)c1C2=O)C[C@@](O)(C(=O)CO)C[C@@H]3O[C@H]1C[C@H](N)[C@H](O)[C@H](C)O1 | 1.72 µM (active) | 
11 | CC(C)n1nc(-c2cc3cc(O)ccc3[nH]2)c2c(N)ncnc21 | 5.44 µM (active) | 
12 | COc1ccc(OC)c(-c2nnc3ccc(-c4ccc(OC)c(O[C@@H]5CCOC5)c4)nn23)c1 | 12.2 µM (active) | 
13 | Cn1c(=O)c(-c2c(Cl)cccc2Cl)cc2cnc(Nc3cccc(C(=O)O)c3)nc21 | 2.43 µM (active) | 
14 | O=C1NC(=O)C(c2cnc3ccccn23)=C1c1cn2c3c(cccc13)CN(C(=O)N1CCOCC1)CC2 | inactive | 
15 | CC[C@H](Nc1ncnc2nc[nH]c12)c1nc2cccc(F)c2c(=O)n1-c1ccccc1 |  | -10.1% [at 10.7 µM] (inactive)
16 | CCc1nc(C(N)=O)c(Nc2ccc(N3CCC(N4CCN(C)CC4)CC3)c(OC)c2)nc1NC1CCOCC1 | 13.4 µM (active) | 
17 | CCN(CC)CCCC(C)Nc1c2ccc(Cl)cc2nc2ccc(OC)cc12 (stereo not drawn) | inactive | 
18 | Cc1cc(C(C)Nc2ccccc2C(=O)O)c2nc(N3CCOCC3)cc(=O)n2c1 (stereo not drawn) | 0.968 µM (active) | 
19 | O=c1[nH]c(=O)n([C@H]2C[C@H](O)[C@@H](CO)O2)cc1Br | inactive | 

Row | SMILES | Potency | activity change, negative = viability loss
20 | Cn1cnc2c(F)c(Nc3ccc(Br)cc3F)c(C(=O)NOCCO)cc21 | inactive | 
21 | CNC(=O)c1ccccc1Sc1ccc2c(/C=C/c3ccccn3)n[nH]c2c1 | 19.3 µM (active) | 
22 | CCCCN(CCCC)C(=O)CN1C[C@H](c2ccc3c(c2)OCO3)[C@@H](C(=O)O)[C@@H]1c1ccc(OC)cc1 | inactive | 
23 | CCS(=O)(=O)N1CCN(c2ccc(Nc3ncc(C(N)=O)c(NC4CC4)n3)cc2)CC1 | 12.2 µM (active) | 
24 | COCCOc1ccc2c(c1)ncn2-c1ccc2cccc(N3CCC(N)CC3)c2n1 | inactive | 
25 | C[C@]12CCC(=O)C=C1CC[C@@H]1[C@@H]2[C@@H](O)C[C@@]2(C)[C@H]1CC[C@]2(O)C(=O)CO | inactive | 
26 | Cc1nc(NC(=O)N2CCCC2C(N)=O)sc1-c1ccnc(C(C)(C)C(F)(F)F)c1 (stereo not drawn) | 12.2 µM (active) | 
27 | CCN(CC)CCNC(=O)c1c(C)[nH]c(/C=C2\C(=O)Nc3ccc(F)cc32)c1C | 25.1 µM (active) | 
28 | COc1cc(N2CCC(N3CCN(C)CC3)CC2)ccc1Nc1ncnc(Nc2ccccc2S(=O)(=O)C(C)C)n1 | inactive | 
29 | O=c1c(-c2ccc(O)cc2)coc2cc(O)cc(O)c12 | inactive | 
30 | CC(=O)Nc1cccc(-n2c(=O)n(C3CC3)c(=O)c3c(Nc4ccc(I)cc4F)n(C)c(=O)c(C)c32)c1 | inactive | 
31 | CNc1nccc(-c2cccnc2Oc2cc(C(=O)Nc3cccc(C(F)(F)F)c3)ccc2C)n1 | 19.3 µM (active) | 
32 | CC(C)Oc1ccc2c(=O)c(-c3ccccc3)coc2c1 | 21.7 µM (active) | 
33 | COc1cc(N2CCC(N3CCN(C)CC3)CC2)ccc1Nc1ncc(Cl)c(Nc2ccccc2S(=O)(=O)C(C)C)n1 | 17.2 µM (active) | 
34 | CCCCc1oc2ccccc2c1C(=O)c1cc(I)c(OCCN(CC)CC)c(I)c1 | 79.4 µM (active) | 
35 | CC[C@@]1(O)C(=O)OCc2c1cc1n(c2=O)Cc2cc3c(CN(C)C)c(O)ccc3nc2-1 | 7.69 µM (active) | 
36 | CC[C@@]1(O)C(=O)OCc2c1cc1n(c2=O)Cc2c-1nc1ccccc1c2/C=N/OC(C)(C)C | 0.968 µM (active) | 
37 | CS(=O)(=O)c1ccc(-c2cnc(N)c(C(=O)Nc3ccccc3)n2)cc1 | inactive | 
38 | CC(=O)OC12COC1CC(O)C1(C)C(=O)C(O)C3=C(C)C(OC(=O)C(O)C(NC(=O)OC(C)(C)C)c4ccccc4)CC(O)(C(OC(=O)c4ccccc4)C21)C3(C)C (stereo not drawn) | 0.0432 µM (active) | 
